Reference: PubChem BioAssay (Tox21)
Records with an inconclusive call do not appear. A call without a number means that no potency is given here. Calls of active or inactive are those of the source. Calls come from the whole dose curve; as a rule, active = well fitted inhibition curve with a large enough effect in the signal ratio in the repeat runs (not every such curve was filed as active); inconclusive = weak or mixed curves; inactive = flat fitted curve, though single readings scatter; the % refers to the signal ratio.

target: Progesterone receptor (Homo sapiens) (UniProt P06401); assay: qHTS assay to identify small molecule antagonists of the progesterone receptor (PR) signaling pathway (AID 1346795); settings: PR-UAS-bla HEK293T, beta-lactamase FRET ratio, 16 h; series mostly up to 92.4 µM
Sequence (P06401 whole entry, looked up): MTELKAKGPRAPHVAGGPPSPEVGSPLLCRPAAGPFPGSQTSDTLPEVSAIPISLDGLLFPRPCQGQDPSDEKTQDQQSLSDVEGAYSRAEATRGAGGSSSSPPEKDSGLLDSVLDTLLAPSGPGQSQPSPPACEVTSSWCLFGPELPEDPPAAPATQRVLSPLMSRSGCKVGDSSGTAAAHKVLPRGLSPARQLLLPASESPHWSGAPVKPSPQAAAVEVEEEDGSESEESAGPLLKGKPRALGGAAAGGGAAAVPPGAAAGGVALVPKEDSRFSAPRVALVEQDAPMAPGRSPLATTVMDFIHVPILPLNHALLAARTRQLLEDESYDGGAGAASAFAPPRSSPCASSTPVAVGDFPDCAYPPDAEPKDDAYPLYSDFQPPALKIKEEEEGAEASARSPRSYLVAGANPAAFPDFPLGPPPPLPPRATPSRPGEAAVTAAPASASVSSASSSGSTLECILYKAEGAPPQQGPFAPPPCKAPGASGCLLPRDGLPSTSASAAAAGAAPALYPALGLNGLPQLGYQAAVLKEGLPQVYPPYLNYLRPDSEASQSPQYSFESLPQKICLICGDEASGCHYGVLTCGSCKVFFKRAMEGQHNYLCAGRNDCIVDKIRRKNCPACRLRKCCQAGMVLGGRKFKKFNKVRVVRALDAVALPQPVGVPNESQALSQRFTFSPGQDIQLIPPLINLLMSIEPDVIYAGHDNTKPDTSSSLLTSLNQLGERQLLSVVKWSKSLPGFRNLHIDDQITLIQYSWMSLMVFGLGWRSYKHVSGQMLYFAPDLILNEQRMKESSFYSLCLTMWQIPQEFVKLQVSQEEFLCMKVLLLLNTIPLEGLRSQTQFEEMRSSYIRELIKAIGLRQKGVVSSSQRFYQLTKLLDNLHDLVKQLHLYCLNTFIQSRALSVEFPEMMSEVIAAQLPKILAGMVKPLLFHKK
Excerpt: National Center for Advancing Translational Sciences [NCATS]
NIH Chemical Genomics Center [NCGC]
U.S. Environmental Protection Agency [EPA]
National Institutes of Environmental Health Sciences [NIEHS]
National Toxicology Program [NTP]
U.S. Food and Drug Administration [FDA]
Progesterone receptor (PR), a nuclear hormone receptor, plays an important role in development, metabolic homeostasis and reproduction. […] Endocrine disrupting chemicals (EDCs) and their interactions with steroid hormone receptors like PR causes disruption of normal endocrine function. To identify the compounds that inhibit PR signaling, a PR-UAS-bla GripTite cell line i.e. PR-UAS-bla HEK293T (Invitrogen, Carlsbad, CA, USA) containing a beta-lactamase reporter gene under the control of an Upstream Activator Sequence (UAS) was used to screen Tox21 10K compound library.
Tox21 Assay Protocol Summary:
PR-UAS-bla HEK293T cells were dispensed at 3,000 cells/4 uL of assay medium containing 2% charcoal stripped FBS per well into black wall/clear-bottom 1536-well plates using a Multidrop Combi (ThermoFisher Scientific, Waltham, MA) dispenser. After the assay plates were incubated at a 37C and 5% CO2 for 6 hr, 23 nL of compounds dissolved in DMSO, positive controls or DMSO only was transferred to the assay plate by a Pintool station (Kalypsys, San Diego, CA), followed by addition of 1 uL (1nM as final concentration) of Promegestone (R5020) in assay medium using a BioRAPTR FRD (Flying Reagent Dispenser, Aurora Discovery, San Diego, CA). The plates were incubated at 37C and 5% CO2 for 16 hr. Then 1 uL of LiveBLAzer B/G FRET substrate was added using a FRD. After the plates were incubated at room temperature for 2 hours, fluorescence intensity was measured by an Envision plate reader (PerkinElmer, Shelton, CT).

Row | Compound | Potency | activity change, negative = inhibition
1 | CCCCCCCCOCCC#N | inactive | –
2 | C=CCn1cc[n+](C)c1 | inactive | –
3 | CCCCN1C(=O)c2ccccc2C1=O | inactive | –
4 | Cc1ccc(OC(=O)CC(C)C)cc1 | inactive | –
5 | CC1(C)C(=O)C(C)(C)C1=O | inactive | –
6 | COc1ccccc1N1CCN(CC(O)COc2cc(OC)c(OC)c(OC)c2)CC1 (stereo not given) | inactive | –
7 | C=CC(=O)CC | inactive | –
8 | CCN1CCN(C(=O)N[C@@H](C(=O)N[C@@H]2C(=O)N3[C@@H]2SC(C)(C)[C@H]3C(=O)O)c2ccccc2)C(=O)C1=O | inactive | –
9 | COc1cc(OC)cc(OC)c1 | inactive | –
10 | COc1cc(NS(=O)(=O)c2ccc(N)cc2)ncn1 | inactive | –
11 | CC(C)(C)NCC(O)COc1cccc2c1CCC(=O)N2 (stereo not given) | inactive | –
12 | N#Cc1ccccc1C#N | inactive | –
13 | c1coc(Cn2cccc2)c1 | inactive | –
14 | Cc1ccccc1C#N | inactive | –
15 | CCCCOCCCC | inactive | –
16 | Nc1ccc(C(=O)NCC(=O)O)cc1 | inactive | –
17 | Cc1ccc(O)c(C(=O)c2ccccc2)c1 | inactive | –
18 | Cc1cc(=O)oc2cc(O[C@@H]3SC[C@@H](O)[C@H](O)[C@H]3O)ccc12 | inactive | –
19 | O=C(O)/C=C(\CC(=O)O)C(=O)O | inactive | –
20 | CCCc1ncc(C(=O)O)s1 | inactive | –

Row | Compound | Potency | activity change, negative = inhibition
21 | CC1(C)CC(N)CC(C)(C)N1 | inactive | –
22 | CC(C)=CCC/C(C)=C\C#N | inactive | –
23 | CCOc1ccccc1OCCN[C@H](C)Cc1ccc(OC)c(S(N)(=O)=O)c1 | inactive | –
24 | O=C(O)Cc1c(Cl)ccc(Cl)c1Cl | inactive | –
25 | C=CCN1CCc2nc(N)sc2CC1 | inactive | –
26 | O=C(O)CCC(=O)Nc1ccc(S(=O)(=O)Nc2nccs2)cc1 | inactive | –
27 | CCN(CC)CC(=O)Oc1ccc(NC(C)=O)cc1 | inactive | –
28 | CCCC(=O)CC | inactive | –
29 | CCCCCCCCCCCCCCBr | inactive | –
30 | NC[C@H]1O[C@H](O[C@H]2[C@H](O)[C@@H](O[C@H]3O[C@H](CO)[C@@H](O)[C@H](N)[C@H]3O)[C@H](N)C[C@@H]2N)[C@H](N)[C@@H](O)[C@@H]1O | – | 11.8% [at 18.9 µM] (inactive)
31 | O=S(=O)(O)CC(O)CCl (stereo not given) | inactive | –
32 | CC(=O)Oc1ccc(C(C)=O)cc1 | inactive | –
33 | Cc1ccc2ccccc2n1 | inactive | –
34 | CC(C)C(C)C | inactive | –
35 | CN(C)c1ccncc1 | inactive | –
36 | CC1(C)S[C@@H]2[C@H](NC(=O)Cc3ccccc3)C(=O)N2[C@H]1C(=O)O (tested in a mixture with another compound) | inactive | –
37 | CCNC(=O)C(C)OC(=O)Nc1ccccc1 (stereo not given) | inactive | –
38 | CC(C)(C)C(=O)CCc1ccc(Cl)cc1 | inactive | –
39 | Cc1ccc(Br)cc1 | inactive | –
40 | CCCC(C)C(O)CC (stereo not given) | inactive | –
